ELG1 DNA repair = ELG1-dependent DNA repair inhibition; HEK293T ELG1-luciferase reporter, luminescence, 16 h; DNA damage induced by 5-fluorouridine; AID 504467; 2.3% of 330,000 active; Potency, µM (series often up to 46.1 µM), for the others: at the highest dose activity change, negative = inhibition, most hits filed as inhibitors; note: potency is the fitted concentration of half-maximal effect; nearly all actives have a fitted effect of over 55% in size
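HEK293T cells expressing luciferase-tagged ELG1 (2,000/well) received 5-Fluorouridine plus compound or DMSO for 16 hr at 37 °C. Luciferase was read by ONE-Glo luminescence after 30 min at room temperature.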
IL-1B inflam inh = inflammasome signaling inhibition, IL-1 beta readout; activity change, % at 57.5 µM; 4.7% of 360,000 active; THP-1 LPS/ATP IL-1B secretion, AlphaLISA, 16 h; stronger effect = lower value; in the data active = activity change below about -50%; inconclusive = mostly about -30% to -49%
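Secreted IL-1B measured by AlphaLISA bead assay after 16 h compound exposure of THP-1 cells; compounds (final up to 57.5 uM) added 1 h before LPS (250 ng/mL) and ATP (1.25 mM) stimulation; lower signal means less secretion.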
DT40 TDP1 no CPT = qHTS for Inhibitors of human tyrosyl-DNA phosphodiesterase 1 (TDP1): qHTS in cells in absence of CPT | DT40 Tdp1-/- hTDP1 cells, no CPT, ATP luminescence, 48 h | Potency, µM (doses to about 46.2 µM), for inactives: at the top dose activity change, negative = growth inhibition, actives largely listed as inhibitors | 15% of 420,000 active | AID 686978, 2013; note: potency is the fitted concentration of half-maximal effect; nearly all actives have a fitted effect of over 55% in size
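Readout: luminescence from CellTiter-Glo after 30 min in the dark at RT. Cells: DT40 Tdp1-/- with stable hTDP1, 400/well. Exposure: compounds alone, ≥48 hr, 37 °C.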
HT1080 IDH1KD tx = HT-1080 IDH1 knockdown cell toxicity (counter line); HT-1080 IDH1 knockdown viability, ATP luminescence, 48 h; Potency, µM (series often up to 46.1 µM), without a hit: at the highest dose activity, negative = toxicity, actives largely listed as cytotoxic; 2% of 360,000 active;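 note: potency is the fitted concentration of half-maximal effect; 0% = DMSO wells and -100% = cell-free medium wells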
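Using the IDH1-knockdown HT-1080 line run in the same batch and compound series as the NT line, viability after 48 h at 37 °C was determined by CellTiter-Glo luminescence and expressed as % activity.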
TDP1 cell CPT = DT40-hTDP1 cell growth loss with CPT; chicken DT40 Tdp1-/-;hTDP1 cells + 20 nM CPT, ATP luminescence, 48 h; Potency, µM (titrated, usually from 46.2 µM), inactives show at the top dose activity change, negative = growth inhibition, usual class: inhibitors; AID 686979; 12% of 420,000 active; note: potency is the fitted concentration of half-maximal effect; nearly all actives have a fitted effect of over 55% in size
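Chicken DT40 Tdp1-/- cells stably complemented with human TDP1 were seeded at 400 cells/well in medium containing 20 nM camptothecin, exposed to pin-transferred compounds, and grown at 37 °C for at least 48 hr. Viability was read as ATP luminescence.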
HT1080NT lethal = kills 2HG-producing HT-1080-NT fibrosarcoma cells | Potency, µM (titrated, usually from 46.1 µM), inactives show at the top dose activity, negative = less viability, hits mostly cytotoxic | AID 686970 | HT-1080-NT fibrosarcoma viability, CellTiter-Glo ATP luminescence, 48 h | 1.6% of 360,000 active;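 note: NT is the 2HG producing partner of a matched IDH1 knockdown line; potency is the fitted concentration of half-maximal effect; 0% = DMSO-treated cells and -100% = media-only wells without cells; nearly all actives have a fitted effect of over 55% in size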
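Compounds were tested in concentration-response format on HT-1080-NT cells for 48 hours at 37 degrees C. Cell viability came from CellTiter-Glo luminescence; curves were classified by r2, response magnitude and activity.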
* = called active by the depositor; i = inactive; ? = inconclusive; · = not tested or not shown; [ ] = another dose, or the depositor's remark. Hits are enriched below; roughly 19% of the tested compounds scored in any of these assays. Unless noted, calls come from the whole dose curve; as a rule, active = well fitted curve in the direction sought with a large enough effect; inconclusive = small, poorly fitted or top-dose-only effect, or another doubt; inactive = no such curve, though single readings can be large; an effect the other way counts as inactive or inconclusive. Unless noted, % is set by controls: 0 for no effect and ±100 for the full control effect.

SMILES	ELG1 DNA repair	IL-1B inflam inh	DT40 TDP1 no CPT	HT1080 IDH1KD tx	TDP1 cell CPT	HT1080NT lethal
O=S(=O)(Cc1nnnn1-c1ccccc1)c1ccc(Cl)cc1	-5%	i	-1%	28%	12%	3%
O=C1c2ccccc2C2N1CCCN2C(=O)c1sc2ccccc2c1Cl (centres undefined)	·	39	16µM*	-22%	18µM*	-13%
CCOC(=O)[C@]12CCC=C1N(CCC1=CCCCC1)C(=O)[C@H](CC(=O)N1CCN(C(=O)C3CC3)CC1)C2	·	3	-20%	17%	-29%	11%
Cc1noc(C)c1-c1cncnc1-n1ccnc1	·	·	-1%	·	9%	·
CCOC(=O)COc1ccccc1C(=O)c1cnn(-c2ccccc2)c1	22%	16	?	0%	-13%	4%
COc1ccc(C=O)cc1COc1ccc([N+](=O)[O-])c(C)c1	6%	15	21µM*	?	16µM*	?
CC(COc1ccc(/C=C/c2ccccc2)cc1)[N+](C)(C)C (centres undefined)	?	151	3.3µM*	?	4.1µM*	?
CCCCNC(=O)C1(C)CCC(=O)N1CCOC (centres undefined)	·	-4	1%	10%	1%	25%
COc1cccc2sc3cc(C#CC4(O)CCCCC4)ccc3c(=O)c12	?	?	?	?	7.3µM*	?
CCOc1ccc(NC(=O)CN(C)C(=O)c2cccc3ccccc23)cc1OCC	2%	-2	?	1%	-2%	-2%
COC(=O)Nc1ccc(SCC(=O)c2cccc([N+](=O)[O-])c2)cc1	1%	-19	21µM*	?	?	?
CCN(Cc1ccccc1)C(=O)c1ccc(NC(=O)c2ccc(OC)cc2)cc1	?	0	?	0%	?	23%
CC(C)(C)Cc1c(C2CCCCC2)nc2ccc(Cl)cn12	·	61	?	-17%	-6%	-14%
CCCOCc1cc(CN2CCN(c3ccccc3OC)CC2)c(O)c2ncccc12	·	·	2.9µM*	·	4.6µM*	·
COC(=O)/C=c1\sc2ncnn2c1=O	12%	-4	13µM*	-3%	5.8µM*	2%
Cc1cc(C)cc(OCc2nnc(SCC(=O)N3CCCCC3)o2)c1	2%	4	0%	2%	12%	0%
Cc1[nH]c2ccccc2c1/C=N\NC(=O)c1ccccc1Cl	·	23	-26%	-1%	-19%	-12%
O=C(NCCc1ccc(Cl)cc1)C(=O)NCC(c1ccco1)S(=O)(=O)c1cccs1 (centres undefined)	·	·	?	·	18µM*	·
O=C(NCC1CCCO1)C(c1cccs1)N(Cc1ccccc1)C(=O)c1ccc(-c2ccccc2)[nH]1 (centres undefined)	?	0	21µM*	-15%	?	-21%
CCOC(=O)C1(C(=O)OCC)NC(=O)CC1CC(C)C (centres undefined)	·	-9	7%	28%	1%	10%
O=C(CCCn1c(=S)[nH]c2cc3c(cc2c1=O)OCO3)N1CCN(c2ncccn2)CC1	15µM*	-8	?	3%	?	6%
O=C(Nc1ccnc(-c2cccnc2)n1)c1cccs1	16%	0	-28%	5%	?	6%
Cc1ccc(C)c(CN2CCC(CNC(=O)Cn3ncc4c([nH]c5ccccc54)c3=O)CC2)c1	·	·	15µM*	·	?	·
COc1ccccc1Oc1ccc(NC(=O)c2ccccc2)cc1	?	-8	-22%	4%	-1%	8%
Cc1ccc(C)c(Nc2cc(C(=O)NC3CCCCC3)c3ccccc3n2)c1	·	·	-29%	·	-24%	·
COc1ccc(/C=N/NC(=O)Nc2cccc3nsnc23)c(OC)c1	-4%	67	10µM*	7%	12µM*	15%

Compound activity (PubChem BioAssay)
